Laboratory results taken from PMC7862700, “An all-to-all approach to the identification of sequence-specific readers for epigenetic DNA modifications on cytosine”.

Columns and labels:
Test in all cases: DAPPL (digital affinity profiling via proximity ligation, sequencing); 10 mM Tris-HCl pH 7.5, 50 mM NaCl, 1 mM DTT, 4% glycerol, room temperature, 30 min; GST-TFs on glutathione beads, 16-mer random dsDNA library, 0.1% formaldehyde crosslink after washing; high values mean tight binding
HSF1 = HSF1 (Homo sapiens, UniProt Q00613 1-529); settings: protein: recombinant; tags: N-terminal GST; chain copies: 3; dsDNA, one strand shown
In short: (§1)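 After expression in yeast as GST fusions, human transcription factors were bound to glutathione beads, DNA-barcoded and mixed with a tag-only sample. The pools were incubated with 200 nmole of a 16-mer random double-stranded DNA library in Tris/NaCl/DTT/glycerol buffer (30 min, room temperature), washed and crosslinked with 0.1% formaldehyde. Proximity ligation with BsaI/T4 ligase ran for 1 h at 37 °C, before PCR amplification and sequencing on an Illumina NextSeq500. Binding signal is a hexamer's read frequency for a factor divided by its frequency for the tag-only sample.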

SPIC = target: T1, SPIC (Homo sapiens, UniProt Q8N5J4 1-248); settings: protein: recombinant; tags: N-terminal GST; dsDNA, one strand shown
T1 sequence: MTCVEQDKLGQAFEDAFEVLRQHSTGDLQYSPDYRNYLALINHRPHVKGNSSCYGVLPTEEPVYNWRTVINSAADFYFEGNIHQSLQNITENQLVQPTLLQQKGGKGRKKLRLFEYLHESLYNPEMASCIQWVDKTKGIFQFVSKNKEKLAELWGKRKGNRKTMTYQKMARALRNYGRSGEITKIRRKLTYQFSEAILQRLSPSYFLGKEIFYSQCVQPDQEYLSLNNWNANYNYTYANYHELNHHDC
In short: as §1

ELK1 = target: T2, ELK1 (Homo sapiens, UniProt P19419 1-428); settings: protein: recombinant; tags: N-terminal GST; dsDNA, one strand shown
T2 sequence: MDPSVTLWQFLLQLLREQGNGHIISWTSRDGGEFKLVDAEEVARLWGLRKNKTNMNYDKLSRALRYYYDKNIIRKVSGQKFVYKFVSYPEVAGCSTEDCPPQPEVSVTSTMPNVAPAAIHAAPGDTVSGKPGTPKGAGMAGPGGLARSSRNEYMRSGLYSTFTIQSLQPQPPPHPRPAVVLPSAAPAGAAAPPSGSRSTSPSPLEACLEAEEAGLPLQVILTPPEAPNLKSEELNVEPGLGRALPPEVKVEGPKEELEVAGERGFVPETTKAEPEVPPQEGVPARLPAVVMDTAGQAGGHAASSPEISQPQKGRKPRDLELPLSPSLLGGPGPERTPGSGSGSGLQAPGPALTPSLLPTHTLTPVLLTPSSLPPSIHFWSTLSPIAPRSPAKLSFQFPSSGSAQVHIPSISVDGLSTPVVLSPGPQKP
In short: as §1

ERG = target: T3, ERG (Homo sapiens, UniProt P11308 1-479); settings: protein: recombinant; tags: N-terminal GST; dsDNA, one strand shown
T3 sequence: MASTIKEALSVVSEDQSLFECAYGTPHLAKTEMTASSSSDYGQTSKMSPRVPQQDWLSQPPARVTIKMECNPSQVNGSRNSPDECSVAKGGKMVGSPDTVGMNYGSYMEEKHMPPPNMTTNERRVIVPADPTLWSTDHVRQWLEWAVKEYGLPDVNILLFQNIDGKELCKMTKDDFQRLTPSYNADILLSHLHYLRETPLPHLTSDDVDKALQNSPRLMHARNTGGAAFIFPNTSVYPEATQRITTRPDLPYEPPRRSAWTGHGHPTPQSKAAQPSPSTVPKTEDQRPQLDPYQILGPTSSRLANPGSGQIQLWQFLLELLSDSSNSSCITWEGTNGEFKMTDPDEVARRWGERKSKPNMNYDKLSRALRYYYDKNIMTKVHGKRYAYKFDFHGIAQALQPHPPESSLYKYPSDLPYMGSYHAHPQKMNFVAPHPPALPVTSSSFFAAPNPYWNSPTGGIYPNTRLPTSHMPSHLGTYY
In short: as §1

ELF1 = ELF1 (Homo sapiens, UniProt P32519 1-619); settings: protein: recombinant; tags: N-terminal GST; dsDNA, one strand shown
In short: as §1

EHF = target: T4, EHF (Homo sapiens, UniProt Q9NZC4 1-300); settings: protein: recombinant; tags: N-terminal GST; dsDNA, one strand shown
T4 sequence: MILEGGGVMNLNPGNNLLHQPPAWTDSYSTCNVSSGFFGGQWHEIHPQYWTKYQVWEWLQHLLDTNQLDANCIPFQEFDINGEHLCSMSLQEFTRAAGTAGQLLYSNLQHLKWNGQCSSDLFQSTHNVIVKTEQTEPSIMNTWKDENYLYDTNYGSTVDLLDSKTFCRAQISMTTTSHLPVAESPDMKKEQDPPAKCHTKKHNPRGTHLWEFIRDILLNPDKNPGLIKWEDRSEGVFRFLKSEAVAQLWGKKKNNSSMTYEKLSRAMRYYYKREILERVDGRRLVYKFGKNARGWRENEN
In short: as §1

SPI1 = SPI1 (Homo sapiens, UniProt P17947 1-270); settings: protein: recombinant; tags: N-terminal GST; dsDNA, one strand shown
In short: as §1

SPIB = SPIB (Homo sapiens, UniProt Q01892 1-262); settings: protein: recombinant; tags: N-terminal GST; dsDNA, one strand shown
In short: as §1

ELK3 = target: T5, ELK3 (Homo sapiens, UniProt P41970 1-407); settings: protein: recombinant; tags: N-terminal GST; dsDNA, one strand shown
T5 sequence: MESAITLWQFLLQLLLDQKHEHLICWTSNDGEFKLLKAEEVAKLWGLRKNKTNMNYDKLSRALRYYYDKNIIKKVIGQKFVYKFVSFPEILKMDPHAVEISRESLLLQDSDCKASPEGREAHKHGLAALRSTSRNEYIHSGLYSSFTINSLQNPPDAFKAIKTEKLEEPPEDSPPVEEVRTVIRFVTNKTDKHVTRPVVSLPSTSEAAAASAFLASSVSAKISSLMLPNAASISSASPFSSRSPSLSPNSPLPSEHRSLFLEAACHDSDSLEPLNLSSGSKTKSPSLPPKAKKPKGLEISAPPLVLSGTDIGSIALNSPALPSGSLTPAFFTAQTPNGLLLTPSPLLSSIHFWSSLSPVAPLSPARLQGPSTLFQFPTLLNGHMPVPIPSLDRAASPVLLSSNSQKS
In short: as §1

ELK4 = target: T6, ELK4 (Homo sapiens, UniProt P28324-2 1-405); settings: protein: recombinant; tags: N-terminal GST; dsDNA, one strand shown
T6 sequence: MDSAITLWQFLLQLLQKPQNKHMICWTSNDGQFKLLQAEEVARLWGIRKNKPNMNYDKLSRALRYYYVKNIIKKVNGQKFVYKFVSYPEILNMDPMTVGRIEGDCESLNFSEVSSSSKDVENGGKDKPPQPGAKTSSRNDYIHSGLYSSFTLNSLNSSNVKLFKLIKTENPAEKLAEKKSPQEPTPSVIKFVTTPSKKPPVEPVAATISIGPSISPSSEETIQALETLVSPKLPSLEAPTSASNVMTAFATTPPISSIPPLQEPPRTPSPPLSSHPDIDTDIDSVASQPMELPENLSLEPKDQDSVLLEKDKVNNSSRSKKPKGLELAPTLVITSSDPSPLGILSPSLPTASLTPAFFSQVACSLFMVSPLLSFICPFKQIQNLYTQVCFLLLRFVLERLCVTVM
In short: as §1

ETV2 = target: T7, ETV2 (Homo sapiens, UniProt O00321 1-342); settings: protein: recombinant; tags: N-terminal GST; dsDNA, one strand shown
T7 sequence: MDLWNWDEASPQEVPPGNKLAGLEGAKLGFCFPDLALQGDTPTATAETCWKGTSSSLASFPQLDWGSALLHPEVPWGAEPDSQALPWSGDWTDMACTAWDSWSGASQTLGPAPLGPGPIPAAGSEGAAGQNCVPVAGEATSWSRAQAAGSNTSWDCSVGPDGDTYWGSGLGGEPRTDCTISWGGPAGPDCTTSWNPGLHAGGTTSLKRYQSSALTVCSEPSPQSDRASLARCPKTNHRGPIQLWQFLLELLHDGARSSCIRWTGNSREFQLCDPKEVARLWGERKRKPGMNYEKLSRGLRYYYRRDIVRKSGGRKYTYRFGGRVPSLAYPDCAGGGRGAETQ
In short: as §1

ELF3 = target: T8, ELF3 (Homo sapiens, UniProt P78545 1-371); settings: protein: recombinant; tags: N-terminal GST; dsDNA, one strand shown
T8 sequence: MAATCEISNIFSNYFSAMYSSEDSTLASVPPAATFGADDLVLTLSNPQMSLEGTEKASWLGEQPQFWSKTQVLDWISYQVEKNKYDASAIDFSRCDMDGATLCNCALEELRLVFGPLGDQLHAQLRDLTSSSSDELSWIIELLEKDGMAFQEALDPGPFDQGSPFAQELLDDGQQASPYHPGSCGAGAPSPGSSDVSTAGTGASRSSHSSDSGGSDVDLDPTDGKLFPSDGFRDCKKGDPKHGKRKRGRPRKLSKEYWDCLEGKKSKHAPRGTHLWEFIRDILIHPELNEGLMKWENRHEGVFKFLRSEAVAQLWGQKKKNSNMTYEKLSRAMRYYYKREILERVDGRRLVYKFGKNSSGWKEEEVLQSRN
In short: as §1

ETV1 = ETV1 (Homo sapiens, UniProt P50549 1-477); settings: protein: recombinant; tags: N-terminal GST; dsDNA, one strand shown
In short: as §1

ERF = target: T9, ERF (Homo sapiens, UniProt P50548 1-548); settings: protein: recombinant; tags: N-terminal GST; dsDNA, one strand shown
T9 sequence: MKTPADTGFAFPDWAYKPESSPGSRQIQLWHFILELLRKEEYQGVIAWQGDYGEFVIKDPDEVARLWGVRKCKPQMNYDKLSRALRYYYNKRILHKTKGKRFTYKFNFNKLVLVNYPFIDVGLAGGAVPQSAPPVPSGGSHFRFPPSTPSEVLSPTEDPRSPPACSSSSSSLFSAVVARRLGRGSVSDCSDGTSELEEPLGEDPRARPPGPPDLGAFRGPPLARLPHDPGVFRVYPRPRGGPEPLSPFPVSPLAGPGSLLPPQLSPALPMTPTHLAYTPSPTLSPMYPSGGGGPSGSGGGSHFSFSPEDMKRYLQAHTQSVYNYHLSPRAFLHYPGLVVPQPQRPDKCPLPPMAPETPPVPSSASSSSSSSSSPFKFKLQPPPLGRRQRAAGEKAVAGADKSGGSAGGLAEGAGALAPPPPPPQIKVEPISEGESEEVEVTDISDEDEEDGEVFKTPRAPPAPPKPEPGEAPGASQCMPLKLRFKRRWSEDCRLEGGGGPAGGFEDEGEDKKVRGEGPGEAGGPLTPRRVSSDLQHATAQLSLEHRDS
In short: as §1

ETS2 = target: T10, ETS2 (Homo sapiens, UniProt P15036 1-469); settings: protein: recombinant; tags: N-terminal GST; dsDNA, one strand shown
T10 sequence: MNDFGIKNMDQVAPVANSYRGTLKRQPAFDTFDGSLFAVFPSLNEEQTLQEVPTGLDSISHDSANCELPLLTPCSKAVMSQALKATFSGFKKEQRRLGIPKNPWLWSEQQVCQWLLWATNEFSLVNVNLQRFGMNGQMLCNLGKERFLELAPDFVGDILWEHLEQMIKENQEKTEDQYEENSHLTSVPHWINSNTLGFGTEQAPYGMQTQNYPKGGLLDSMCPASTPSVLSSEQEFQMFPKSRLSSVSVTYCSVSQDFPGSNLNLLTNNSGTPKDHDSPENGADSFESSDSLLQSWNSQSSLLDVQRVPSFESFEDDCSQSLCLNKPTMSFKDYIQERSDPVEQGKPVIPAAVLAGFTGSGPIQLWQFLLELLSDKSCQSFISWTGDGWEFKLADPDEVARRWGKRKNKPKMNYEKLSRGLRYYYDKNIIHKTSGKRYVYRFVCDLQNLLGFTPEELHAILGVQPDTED
In short: as §1

HSF1, sequence (Q00613 whole entry, the tested form may be a part): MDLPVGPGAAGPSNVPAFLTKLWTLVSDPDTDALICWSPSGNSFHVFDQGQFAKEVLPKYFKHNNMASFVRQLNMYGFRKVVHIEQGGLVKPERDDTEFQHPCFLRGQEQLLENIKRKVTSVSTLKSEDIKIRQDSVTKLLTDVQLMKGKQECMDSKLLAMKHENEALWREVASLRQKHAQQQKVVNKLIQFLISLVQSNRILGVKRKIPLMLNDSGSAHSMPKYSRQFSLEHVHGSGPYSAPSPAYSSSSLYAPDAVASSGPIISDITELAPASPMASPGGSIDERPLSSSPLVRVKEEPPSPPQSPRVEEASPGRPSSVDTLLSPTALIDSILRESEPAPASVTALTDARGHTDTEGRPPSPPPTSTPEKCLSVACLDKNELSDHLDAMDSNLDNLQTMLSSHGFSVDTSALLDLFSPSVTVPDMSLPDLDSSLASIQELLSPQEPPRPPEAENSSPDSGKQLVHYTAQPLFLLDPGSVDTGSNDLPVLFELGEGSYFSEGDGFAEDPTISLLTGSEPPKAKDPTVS
ELF1, sequence (P32519 whole entry): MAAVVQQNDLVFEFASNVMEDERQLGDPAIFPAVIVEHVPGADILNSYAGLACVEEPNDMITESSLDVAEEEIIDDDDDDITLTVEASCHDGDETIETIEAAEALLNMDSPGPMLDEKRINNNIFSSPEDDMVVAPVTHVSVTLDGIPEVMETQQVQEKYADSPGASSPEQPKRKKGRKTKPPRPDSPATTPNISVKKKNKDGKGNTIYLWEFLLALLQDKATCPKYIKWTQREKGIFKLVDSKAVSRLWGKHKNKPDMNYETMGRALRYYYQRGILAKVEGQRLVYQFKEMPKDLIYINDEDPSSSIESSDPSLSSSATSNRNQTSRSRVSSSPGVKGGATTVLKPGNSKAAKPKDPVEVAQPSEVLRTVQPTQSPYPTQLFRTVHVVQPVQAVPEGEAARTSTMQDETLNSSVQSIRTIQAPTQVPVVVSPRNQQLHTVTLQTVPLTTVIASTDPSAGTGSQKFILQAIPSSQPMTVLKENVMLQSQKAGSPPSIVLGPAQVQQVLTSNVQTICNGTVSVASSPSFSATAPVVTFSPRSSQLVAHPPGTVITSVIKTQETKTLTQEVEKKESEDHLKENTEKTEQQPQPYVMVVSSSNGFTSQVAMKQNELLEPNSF
ETV1, sequence (P50549 whole entry): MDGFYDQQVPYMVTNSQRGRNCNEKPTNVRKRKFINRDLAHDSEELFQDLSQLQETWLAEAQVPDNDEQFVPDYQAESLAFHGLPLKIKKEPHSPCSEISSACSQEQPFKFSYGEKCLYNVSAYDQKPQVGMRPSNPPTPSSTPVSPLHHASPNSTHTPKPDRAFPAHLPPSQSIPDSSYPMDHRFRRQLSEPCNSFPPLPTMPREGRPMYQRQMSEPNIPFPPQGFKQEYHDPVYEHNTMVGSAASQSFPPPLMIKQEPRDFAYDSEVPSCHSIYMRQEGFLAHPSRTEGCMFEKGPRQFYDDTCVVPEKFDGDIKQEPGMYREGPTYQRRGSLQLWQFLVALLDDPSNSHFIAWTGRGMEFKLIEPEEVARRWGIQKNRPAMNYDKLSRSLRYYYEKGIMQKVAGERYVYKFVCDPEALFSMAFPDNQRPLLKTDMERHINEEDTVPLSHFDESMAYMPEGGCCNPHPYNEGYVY
SPIB, sequence (Q01892 whole entry): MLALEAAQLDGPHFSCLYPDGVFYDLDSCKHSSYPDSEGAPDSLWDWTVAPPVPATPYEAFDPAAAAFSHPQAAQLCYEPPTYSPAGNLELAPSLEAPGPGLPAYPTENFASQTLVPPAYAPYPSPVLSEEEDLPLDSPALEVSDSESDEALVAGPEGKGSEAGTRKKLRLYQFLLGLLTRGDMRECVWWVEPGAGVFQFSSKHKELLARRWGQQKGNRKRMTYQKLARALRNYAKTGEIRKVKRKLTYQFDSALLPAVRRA

GCAGAA
binding signal (HSF1): 1.15 fold enrichment (6-mer frequency, TF over GST control) | binding signal (SPIC): 1.03 fold enrichment (6-mer frequency, TF over GST control)

CGCAAA
binding signal (ELK1): 1.01 fold enrichment (6-mer frequency, TF over GST control) | binding signal (ERG): 1.04 fold enrichment (6-mer frequency, TF over GST control) | binding signal (ELF1): 1 fold enrichment (6-mer frequency, TF over GST control) | binding signal (EHF): 1.03 fold enrichment (6-mer frequency, TF over GST control) | binding signal (SPI1): 1.05 fold enrichment (6-mer frequency, TF over GST control) | binding signal (SPIB): 1.02 fold enrichment (6-mer frequency, TF over GST control) | binding signal (ELK3): 1.08 fold enrichment (6-mer frequency, TF over GST control) | binding signal (HSF1): 1.01 fold enrichment (6-mer frequency, TF over GST control) | binding signal (SPIC): 1.02 fold enrichment (6-mer frequency, TF over GST control) | binding signal (ELK4): 1.03 fold enrichment (6-mer frequency, TF over GST control) | binding signal (ETV2): 1.07 fold enrichment (6-mer frequency, TF over GST control) | binding signal (ELF3): 1.13 fold enrichment (6-mer frequency, TF over GST control) | binding signal (ETV1): 1.11 fold enrichment (6-mer frequency, TF over GST control) | binding signal (ERF): 1.1 fold enrichment (6-mer frequency, TF over GST control) | binding signal (ETS2): 1.06 fold enrichment (6-mer frequency, TF over GST control)
